Hits are enriched below; roughly 1.5% of the tested compounds scored in any of these assays.
IDE inh: cellular human IDE inhibition; P14735; HEK cells, FAbetaB cleavage, fluorescence polarization; inhibition, % at 5.59 µM; 0.41% of 320,000 active; AID 434962;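 active means percent inhibition above the average of all tested compounds plus 3 SD, set per screening campaign, cut at about 16% in these data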;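 further: IDE supplied by intact live HEK cells; FP after avidin binding of uncleaved biotin substrate so inhibition keeps polarization high; 0% = DMSO wells and 100% = 60 µM reference IDE inhibitor Ii1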
IDE cell activ: IDE (human) activation, cell-based. P14735. 0.073% of 340,000 active. AID 493087. HEK cells, FAbeta-B cleavage, fluorescence polarization; 0% vehicle, 100% cell-free pure enzyme wells. activation, % at 5.96 µM;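 active means activation above the mean of all tested compounds plus 3 SD, set per screening campaign, cut at about 17% in these data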
GLD-1 RNA inh: GLD-1-TGE RNA interaction inhibition (C. elegans); purified GLD-1 + fluorescein TGE RNA, fluorescence polarization; 0.44% of 320,000 active; Q17339; inhibition, % at 5.96 µM;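 active means percent inhibition above a per-plate cutoff, the plate mean of test compounds plus 3 SD, cut at about 30% in these data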;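 further: 0% = DMSO wells with GLD-1 and probe and 100% = wells lacking GLD-1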
Target sequence (Q17339 whole entry, looked up): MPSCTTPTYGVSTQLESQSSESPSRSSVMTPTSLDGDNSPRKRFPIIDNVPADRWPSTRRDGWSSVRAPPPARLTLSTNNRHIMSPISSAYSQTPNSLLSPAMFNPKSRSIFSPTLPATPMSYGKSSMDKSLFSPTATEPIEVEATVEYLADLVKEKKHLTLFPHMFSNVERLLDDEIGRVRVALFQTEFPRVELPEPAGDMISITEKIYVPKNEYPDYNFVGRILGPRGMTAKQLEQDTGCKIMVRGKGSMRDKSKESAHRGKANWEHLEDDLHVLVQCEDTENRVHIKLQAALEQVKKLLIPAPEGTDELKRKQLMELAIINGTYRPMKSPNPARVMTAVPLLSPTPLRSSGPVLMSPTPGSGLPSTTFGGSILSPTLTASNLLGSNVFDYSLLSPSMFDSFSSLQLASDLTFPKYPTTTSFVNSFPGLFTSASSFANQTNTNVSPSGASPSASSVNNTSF
MEX-5 binding: C. elegans MEX-5 TCR-2 RNA binding activity; MEX-5/FITC-TCR2 RNA binding, fluorescence polarization; hits give low values; 0.38% of 300,000 active; Q9XUB2; AID 1832; activity score (negative = inhibition of binding), % at 10 µM;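 active means inhibition past about -25% in most replicates, and total fluorescence under double the plate's negative control median, limit read from the data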;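 further: 0% = DMSO and -100% = 5 µM competing unlabeled TCR2 RNA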
MCL1-BIM inh: MCL1-BIM-BH3 interaction inhibition (human) | Q07820 | GST-MCL1 / FITC-Bim-BH3 fluorescence polarization | inhibition, % at 10.9 µM | 0.68% of 320,000 active | AID 2057;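 active means inhibition above the mean inhibition of all tested compounds plus 3 SD, set per campaign, cut at about 40% in these data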;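 further: 0% = DMSO wells and 100% = unlabeled Bim-BH3 peptide control; higher means more loss of mP so more displacement of Bim peptide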
BCLXL inh: blocks human Bcl-xL binding to Bim BH3 peptide | GST-Bcl-xL / FITC-Bim BH3 peptide fluorescence polarization | inhibition, % at 10.9 µM | 0.7% of 320,000 active;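 active means inhibition above the mean of all tested compounds plus 3 SD, cutoff set per campaign, cut at about 30% in these data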;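 further: 0% = DMSO wells and 100% = unlabeled Bim-BH3 peptide competitor; inhibitors lower millipolarization by displacing the labeled peptide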
IDE inh confirm: cellular human IDE inhibition, confirmation; shares compounds with IDE inh; HEK cells, FAbetaB cleavage, fluorescence polarization; inhibition, % at 5.59 µM; 51% of 1,200 active;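 active means mean inhibition across triplicate wells above the cutoff set by the earlier primary insulin-degrading enzyme screen, cut at about 16% in these data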;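 further: 0% = DMSO wells and 100% = 60 µM reference IDE inhibitor Ii1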
HEK cytotox: kills HEK cells in IDE inhibitor counter-screen | shares compounds with IDE inh | HEK293 cytotoxicity, ATP luminescence | inhibition, % at 5.59 µM | 28% of 1,200 active | AID 449730; in the data active means inhibition above about 22%;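 further: 0% = vehicle wells and 100% = reference cytotoxic drug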
FP fluor counter: counter-screen for IDE inhibitors: fluorescent artifacts | shares compounds with IDE inh | 30 tested, under 10 active | FP counterscreen for fluorescent artifacts, IDE probe project | AID 588718 | IC50, µM; call rule not given here
Active calls of the source: *; i = inactive; ? = inconclusive; / = no result shown; ! = a repeat was not active.

SMILES	IDE inh	IDE cell activ	GLD-1 RNA inh	MEX-5 binding	MCL1-BIM inh	BCLXL inh	IDE inh confirm	HEK cytotox	others
Oc1cc(-n2cccn2)c(O)cc1-n1cccn1	36*	-32	19	0	8	13	7	39*
COc1ccc(NC(=O)CN2C(=O)NC3(CCCC3)C2=O)cc1OC	-1	5	5	0	-12	-2	/	/
CCOC(=O)c1c(C)[nH]c(C(=O)Cn2nnc(-c3ccccc3Cl)n2)c1C	19*	-19	1	-1	6	2	4	15
CC(=O)C(/C=N/c1ncc(C(F)(F)F)cc1Cl)=C(\C)O	-2	4	1	2	-1	0	/	/
CCC(=O)NC(c1ccc(C)cc1)c1cc([N+](=O)[O-])c2cccnc2c1O (stereo not given)	33*	6	-9	5	15	8	1	39*
Cc1cc(-c2nnc(CCC(=O)N3CCN(Cc4cccc(F)c4)CC3)o2)c(C)o1	1	6	4	2	8	8	/	/
O=C(O)c1ccccc1N/N=C/c1c(Sc2nnnn2-c2ccccc2)nc2ccccn2c1=O	69*	-137	-45	-26*	-48	-26	43*	7
O=C(CCC1N=C2c3ccccc3N=C(SCC(=O)NCC3CCCO3)N2C1=O)NCc1ccc(F)cc1 (stereo not given)	-2	-1	3	-1	2	1	/	/
N#Cc1ccccc1Cn1cc(/C=C/[N+](=O)[O-])c2ccccc21	16*	-4	-5	-1	-1	2	5	85*
COc1cc(/C=C2\Oc3cc(O)ccc3C2=O)ccc1O	62*	-89	-26	20	2	18	143*	9
CCN1CCc2c(sc(NC(=S)NC(=O)c3ccccc3)c2C#N)C1	26*	-7	-34	1	-9	-3	4	16
CCOC(=O)c1sc(S(C)=O)c2c1CCc1conc1-2 (stereo not given)	4	/	4	-2	9	5	/	/
COCc1cc(=O)[nH]c(Cc2c(Cl)cccc2Cl)n1	1	-3	-1	0	-2	4	/	/
NC1=NC(=O)/C(=C\c2ccc(-c3ccc(Cl)cc3)o2)S1	9	-1	-12	-5	-10	-2	/	/
Cc1ccc(/C=C2\SC(N3CCCC3)=NC2=O)cc1	-2	/	-4	-1	1	8	/	/
Oc1c(C=Nc2ccccc2)sc2ccccc12	-1	-13	-39	-2	-55	-40	/	/
CN(C)c1ccc(/C=C/C(=O)c2cccc(Br)c2)cc1	107*	-172	-21	?	14	46*	110*	26*
O=C1CCCN1C(=O)CSc1nnnn1-c1ccccc1	-3	-4	9	/	8	5	/	/
CCc1ccc(C(=O)N/N=C/c2ccc(Cl)cc2Cl)nc1	18*	/	3	-1	5	2	10	8
Cc1c(NC(=O)/C(C#N)=C/c2ccc(-c3ccc(Cl)cc3)o2)c(=O)n(-c2ccccc2)n1C	64*	-25	-1	3	-3	1	40*	19
CN(C)c1ccc2c(c1)OC(N)=C(C#N)C2c1cccc(F)c1 (stereo not given)	28*	-43	-68	-4	-6	20	16*	72*
Cc1ccc(S(=O)(=O)N2CCOCC2)cc1NC(=O)COC(=O)CNC(=O)c1ccc(Oc2ccccc2)cc1	17*	-12	-3	1	1	3	6	13
Oc1sc(C=Nc2ccc(F)cc2)c2ccccc12	18*	-7	-116	-20	-29	-11	34*	3
Oc1ccc(Br)cc1C=Nc1ccc2c3c(cccc13)CC2	22*	-3	-36	2	-7	14	1	10
O=C(O)c1ccc(Nc2ncnc3c2cnn3Cc2ccccc2)cc1	17*	-18	-3	1	7	6	9	4
SMILES	IDE inh	IDE cell activ	GLD-1 RNA inh	MEX-5 binding	MCL1-BIM inh	BCLXL inh	IDE inh confirm	HEK cytotox	others
COc1cc(-c2cc(=O)c3ccccc3o2)ccc1O	25*	-21	2	-2	14	3	24*	17
COc1ccc(CC(=O)NC2CC(C)(C)NC(C)(C)C2)cc1OC	9	5	3	0	7	0	/	/
CN(c1ccccc1)S(=O)(=O)c1cc(C(=O)NCCCn2ccnc2)ccc1Cl	-3	1	0	/	-17	-16	/	/
COc1cc(/C=C2\CCCc3c2nc2ccccc2c3C(=O)O)cc(OC)c1O	3	4	7	-11	14	15	/	/
O=C(NCCCN1CCOCC1)C(=O)NCc1ccccc1Cl	-2	4	-7	-1	-2	0	/	/
Cc1ccc(N2C(=O)c3cccc4c([N+](=O)[O-])ccc(c34)C2=O)c2cccnc12	1	4	13	-4	19	17	/	/
Cc1ccc(C(C(=O)NCC2CCCO2)N(Cc2ccccc2)C(=O)c2ccc(-c3ccccc3)[nH]2)o1 (stereo not given)	21*	-13	5	2	-2	2	7	13
COc1cc(N=c2ssnc2Cl)c(OC)cc1Cl	18*!	-19	-2	1	25	7	12	34*
Oc1sc(C=Nc2ccccc2)c2ccccc12	26*	-31	-101	-11	-26	2	30*	9
CSc1nc2ccc(NC(=O)c3ccc(Cl)s3)cc2s1	3	-4	1	/	-8	-3	/	/
O=C(Nc1ccccc1Cl)C1CC(=O)N(Cc2ccco2)C1 (stereo not given)	-4	4	-2	/	-15	-5	/	/
COc1cc(/C=C(\C#N)c2nc3ccccc3n2C)cc(OC)c1O	166*	-175	-64	13	-21	-8	26*	2
CC(=O)c1cccc(NC(=S)NCCC2=CCCCC2)c1	8	0	9	-1	9	-1	/	/
CN(C)S(=O)(=O)c1ccc2c(c1)/C(=C/c1cc3c([nH]1)CCCC3)C(=O)N2	45*	-90	-130	/	-53	-19	105*	15
S=C(NCC1CCCO1)N1CCN(c2nc(-c3ccc(Cl)cc3)cs2)CC1 (stereo not given)	21*	-23	-2	0	-1	-6	12	54*
CCCCOc1ncnc2c1[nH]c1ccc(OC)cc12	21*	/	3	-3	-5	-1	3	38*
Nc1c(C(=O)Nc2nccs2)sc2nc(-c3cccs3)cc(C(F)(F)F)c12	20*	-12	20	-1	33	31*	16*	11	FP fluor counter=i
COc1cccc(CN2CCN(C(=S)NCc3ccc(Cl)cc3)CC2)c1	-7	8	5	-2	6	2	/	/

Screening data (PubChem)
